In PubChem BioAssay AID630 (Emory University Molecular Libraries Screening Center, 2007):
The campaign covered roughly 88,000 compounds. About 260 (0.3%) were called active. This is one part of a sample in which actives are shown more often than they occur.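 How the source made its calls: active means compounds that reduce the energy-transfer binding signal between the protein and its labelled peptide by more than half; inactive means the rest.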

Target: Mothers against decapentaplegic homolog 3 (Homo sapiens) (UniProt P84022)
Sequence (P84022 whole entry, looked up): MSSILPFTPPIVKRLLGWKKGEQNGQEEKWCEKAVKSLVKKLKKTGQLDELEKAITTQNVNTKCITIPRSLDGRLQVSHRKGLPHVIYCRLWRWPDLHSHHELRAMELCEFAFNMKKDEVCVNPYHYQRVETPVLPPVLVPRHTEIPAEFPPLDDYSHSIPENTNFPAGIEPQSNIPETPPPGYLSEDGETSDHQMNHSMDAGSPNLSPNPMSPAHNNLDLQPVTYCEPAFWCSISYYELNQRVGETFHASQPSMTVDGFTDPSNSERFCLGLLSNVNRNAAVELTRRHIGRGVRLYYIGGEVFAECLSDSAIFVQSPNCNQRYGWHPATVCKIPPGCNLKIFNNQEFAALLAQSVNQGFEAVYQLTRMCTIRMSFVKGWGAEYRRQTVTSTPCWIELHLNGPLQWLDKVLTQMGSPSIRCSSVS
Assay: blockers of Smad3 binding to FoxH1 – biochemical, TR-FRET, primary screen (AID 630);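 further: 0% = Smad3 plus labelled peptide maximal FRET and 100% = peptide-only background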
Settings: TR-FRET Smad3/Dy647-FoxH1 peptide binding, europium anti-His; at 25 µM; stronger effect = higher value

Row | Compound | inhibition
1 | CCc1c(O)cc2n(c1=O)-c1ccccc1C2(C)C | 7.56% (inactive)
2 | COC(=O)c1nc(NC(=O)c2ccccc2)n[nH]1 | 1.94% (inactive)
3 | Cc1cc(Cl)c(S(=O)(=O)N(C)C)cc1OCC(N)=O | -1.09% (inactive)
4 | O=C(Nc1ccc2c(c1)OCCO2)C(c1ccc(F)cc1)N1CCCCC1 (configuration not stated) | -0.28% (inactive)
5 | CCOc1cc2[nH]c(=S)n(Cc3ccc(C(=O)NCCOC)cc3)c(=O)c2cc1OCC | -0.98% (inactive)
6 | CCOc1ccc(C(O)Cc2nc3ccccc3n2C)cc1 (configuration not stated) | 3.1% (inactive)
7 | Cc1ccc(CS(=O)(=O)CCC(=O)NC2CC2)cc1 | 6.21% (inactive)
8 | CC(=O)Nc1ccc(OCC(O)CN2CCN(c3ccccc3Cl)CC2)cc1 (configuration not stated) | 4.39% (inactive)
9 | O=C(Cc1c(O)c2ccccc2[nH]c1=O)NCc1ccccc1 | 7.06% (inactive)
10 | CC(=O)N1CCCc2cc(S(=O)(=O)CCC(=O)N3CCN(c4ccccc4)CC3)ccc21 | 3.39% (inactive)
11 | N#C/C(=C\c1ccccc1)c1n[nH]c(Cn2cncn2)n1 | 8.55% (inactive)
12 | COc1ccc(C(=O)Nc2ccc(CN3CCOCC3)cc2)cc1 | 11% (inactive)
13 | COC(=O)c1ccc(NC(=O)c2ccco2)cc1 | 66.7% [fluorescence artefact?] (active)
14 | N#CC1=C(SCc2ccc(C#N)cc2)N=C(N)C(c2nc(-c3ccccc3)cs2)C12CCCCC2 (configuration not stated) | -3.23% (inactive)
15 | COc1ccc(N/N=C2/CCCCC2=O)cc1 | -1.11% (inactive)
16 | Cn1nc(-c2ccccc2)c(CSc2cccc(Cl)c2)c1Cl | -0.19% (inactive)
17 | CC1CCN(C(=O)c2cc3nc(C4CC4)cc(C(F)(F)F)n3n2)CC1 | 6.46% (inactive)
18 | Cc1oc(-c2ccccc2Cl)[n+]([O-])c1C | 2.52% (inactive)
19 | O=C1CSC(c2ccc(Cl)cc2)N1 (configuration not stated) | 13.1% (inactive)

Row | Compound | inhibition
20 | O=C(O)c1nn(-c2ccc(Cl)cc2)c2c1C(=O)c1ccccc1C2=O | 53.4% (active)
21 | CC(C)Nc1ncnc2c1nnn2Cc1ccccc1 | -8.78% (inactive)
22 | C=CCC(NCc1ccco1)c1ccc(OC)cc1 (configuration not stated) | 2.67% (inactive)
23 | CC1=CC(=O)C=CC1(C)C(Cl)(Cl)Cl (configuration not stated) | -10.9% (inactive)
24 | CCCCN1C(=O)CC(N2CCOCC2)C1=O (configuration not stated) | -0.67% (inactive)
25 | O=C(CSCc1ccccc1)N1CCc2ccccc21 | -1.3% (inactive)
26 | CCc1ccccc1NC(=O)CN(C)S(=O)(=O)c1ccc2c(c1)c(=O)n(C)c(=O)n2C | -4.79% (inactive)
27 | COc1ccc(C(=O)OCC(=O)NCC2CCCCC2)cc1S(=O)(=O)N1CCCc2ccccc21 | 0.19% (inactive)
28 | CC1(CC(=O)O)O[C@@H]2CCCCC[C@H]2O1 (tested in a mixture with another compound) | 14% (inactive)
29 | C=C(C)CNC(=S)/N=c1\scc(C)n1CC | 91.6% (active)
30 | Cc1cc(N/C=C\C(=O)c2ccc(Cl)c(Cl)c2)no1 | -20.1% (inactive)
31 | Cc1cccn2c(=O)c(/C=C(\C#N)S(=O)(=O)c3ccc(Cl)cc3)c(N3CCC(C(N)=O)CC3)nc12 | 0.22% (inactive)
32 | Cc1cccc(C)c1NC(=O)CSc1nnc(-c2ccccc2)n1Cc1ccc2c(c1)OCO2 | 14.3% (inactive)
33 | O=C(c1ccc(O)cc1)c1ccc(C(=O)O)c(C(=O)O)c1 | -7.32% (inactive)
34 | COc1ccc(C(=O)CN2C(=O)NC(C)(c3ccc(C)cc3)C2=O)cc1OC (configuration not stated) | 0.23% (inactive)
35 | CC1(C)CC(=O)C=C(N2CCCC2)C1 | -13.5% (inactive)
36 | Cc1ccc(S(=O)(=O)N(C)C2(C)CCS(=O)(=O)C2)cc1 (configuration not stated) | -7.37% (inactive)
37 | O=C(C1=C(O)C(=O)N(Cc2ccccc2)C1c1ccco1)c1ccco1 (configuration not stated) | 12.4% (inactive)
